Experimental data published in PubChem BioAssay (Tox21).
Results filed as inconclusive are left out. Activity calls are given as the source filed them. Unless noted, the call rests on the fitted dose curve; in most records, active means well fitted curve in the direction sought with a large enough effect in the repeat runs; inconclusive means weak or mixed curves; inactive means no such curve, though single readings can be large; an effect the other way counts as inactive or inconclusive.

What was measured:
[1] = qHTS assay to identify small molecule antagonists of the TGF-beta/Smad signaling pathway - cell viability counter screen (AID 1346824); further: nearly all actives have a fitted effect of over 50% in size
How it was run: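 SBE-bla HEK 293T cells, incubated overnight, then compound plus 0.25 ng/mL TGF-beta1 (stock added) for 5 hr at 37 C. Viability was read in the same wells by CellTiter-Glo luminescence after 30 min at room temperature.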

[2] = qHTS assay to identify small molecule agonists of the TGF-beta/Smad signaling pathway - cell viability counter screen (AID 1346829); further: top concentration of the series differs between compounds; nearly all actives have a fitted effect of over 45% in size
How it was run: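 After overnight seating at 37 C and 5% CO2, reporter cells got compounds for 5 hr and FRET substrate for 2 hr; cell viability then came from CellTiter-Glo luminescence.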

[3] = qHTS assay to identify small molecule agonists of the TGF-beta/Smad signaling pathway (AID 1346859; active means well fitted activation curve with a large enough effect in the signal ratio in the repeat runs, not every such curve was filed as active; the % refers to the signal ratio; further: series mostly up to about 77 µM)
How it was run: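 Stable Smad binding element-beta-lactamase HEK 293T cells; 5 hr compound exposure at 37 C under 5% CO2; 2 hr room-temperature substrate step; fluorescence excited at 405 nm, collected at 460 nm and 530 nm.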

[4] = target: Thyrotropin-releasing hormone receptor (Homo sapiens) (UniProt P34981); experiment: qHTS assay to identify small molecule antagonists of the thyrotropin-releasing hormone receptor (TRHR) signaling pathway (AID 1346877; active means well fitted inhibition curve with a large enough effect in the repeat runs, not every such curve was filed as active; further: series mostly up to about 51 µM)
How it was run: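 TRHR-expressing HEK293 cells were seeded, cultured 18 h at 37 °C, then loaded with calcium dye for 2 h. Compounds were pre-incubated 5 min at room temperature before 1 nM TRH (final) was added, and kinetic fluorescence was recorded for 3 min.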

[5] = target: Thyrotropin-releasing hormone receptor (Homo sapiens) (UniProt P34981); experiment: qHTS assay to identify small molecule agonists of the thyrotropin-releasing hormone receptor (TRHR) signaling pathway (AID 1346891; calls by dose curve; further: series mostly up to about 58 µM)
How it was run: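 In 1536-format, 1500 TRHR-Hek293 cells per well grew 18 h, took up calcium dye for 2 h at 37 °C, received compound, and were read kinetically; 15-point titrations, triplicates.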

[6] = Human pregnane X receptor (PXR) small molecule agonists, qHTS cell viability counter screen (AID 1346977); further: nearly all actives have a fitted effect of over 50% in size
How it was run: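 Readout is CellTiter-Fluor fluorescence from PXR-Luc HepG2 cells. Plated cells rested 5hr, then were treated with compounds for 24hr at 37C and 5% CO2, with reagent present during the last hour.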

[7] = Caspase-3/7 induction in HepG2 cells by small molecules, qHTS assay (AID 1346978); further: nearly all actives have a fitted effect of over 15% in size
How it was run: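 Wild-type HepG2 cells, 2,000/well, settled 5 hr at 37 C and 5% CO2, then compound-treated for 17 hr; caspase-3/7 activity read by luminescent Caspase-Glo 3/7 after 30 min at room temperature.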

[8] = Caspase-3/7 induction in CHO-K1 cells by small molecules, qHTS cell viability counter screen (AID 1346979); further: nearly all actives have a fitted effect of over 35% in size
How it was run: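 To flag cytotoxic compounds, treated CHO-K1 wild-type cells were given CellTiter-Fluor at 16hr and read fluorescently after 1hr at 37C; the caspase-3/7 luminescence was measured in these same wells.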

[9] = Caspase-3/7 induction in CHO-K1 cells by small molecules, qHTS assay (AID 1346980); further: nearly all actives have a fitted effect of over 15% in size
How it was run: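 Wild-type CHO-K1 cells exposed to compounds for 17hr at 37 C, 5% CO2. Caspase-3/7 activity then measured by Caspase-Glo 3/7 luminescence after 30min at room temperature.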

[10] = Caspase-3/7 induction in HepG2 cells by small molecules, qHTS cell viability counter screen (AID 1346981); further: series mostly up to about 92 µM; nearly all actives have a fitted effect of over 30% in size
How it was run: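 Wild-type HepG2 cells (2,000/well) were allowed to settle for 5 hr at 37 C, 5% CO2, then dosed with compounds in DMSO by pin transfer. After 16 hr at 37 C, CellTiter-Fluor was added and fluorescence read 1 hr later.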

Measured: Potency

Thyrotropin-releasing hormone receptor (Homo sapiens), sequence (P34981 whole entry, looked up): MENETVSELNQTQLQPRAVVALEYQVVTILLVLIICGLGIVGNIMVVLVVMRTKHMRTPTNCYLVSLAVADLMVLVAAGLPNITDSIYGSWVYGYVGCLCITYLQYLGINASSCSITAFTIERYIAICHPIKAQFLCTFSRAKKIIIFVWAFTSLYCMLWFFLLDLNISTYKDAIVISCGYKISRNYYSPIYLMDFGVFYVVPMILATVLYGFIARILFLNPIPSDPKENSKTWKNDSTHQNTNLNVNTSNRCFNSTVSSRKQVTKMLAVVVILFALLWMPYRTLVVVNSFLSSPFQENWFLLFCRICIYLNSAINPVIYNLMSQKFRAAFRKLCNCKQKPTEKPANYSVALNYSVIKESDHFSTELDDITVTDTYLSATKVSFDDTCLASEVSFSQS

CCCCCCCCCCCCCCCC(=O)NCCO
inactive: all assays above

CCOC(=O)CC(CC(=O)OCC)(OC(C)=O)C(=O)OCC
inactive: all assays above

CCc1nccnc1C
inactive: all assays above

O=C(O)c1ccccc1C(=O)OCc1ccccc1
inactive: all assays above

Oc1ccccc1Cc1ccccc1O
inactive: all assays above

CCCCCCCCCCCCOC(C)=O
inactive: all assays above

NS(=O)(=O)c1cc2c(cc1Cl)NC(CC1CCCC1)NS2(=O)=O (centres undefined)
inactive: all assays above

Nc1cc(C(=O)O)ccc1Cl
inactive: all assays above

O=S(=O)(O)SSS(=O)(=O)O
inactive: all assays above

C=CCOc1c(Br)cc(Br)cc1Br
inactive: all assays above

O=C(CN1CCN(Cc2ccc3c(c2)OCO3)CC1)N1c2ccccc2Sc2ccccc21
inactive: all assays above

Cc1ccccc1OCC1CO1 (centres undefined)
inactive: all assays above

O=[Si]=O
inactive: all assays above

C/C=C(\C)C(=O)OCC/C=C\CC
inactive: all assays above

CC(=O)c1ccc(OCC(=O)N2CCCCC2)cc1
inactive: all assays above

COc1ccc(/C=N/NC(=O)c2ccncc2)cc1OC
inactive: all assays above

Cc1nc([N+](=O)[O-])cn1-c1ccc([N+](=O)[O-])cc1
inactive: all assays above

CCCCCCCCC(=O)OCC
not listed: [10]
inactive: all other assays above

COc1ccc(OC)c(NC(=O)CC(C)=O)c1
inactive: all assays above

F[Si-2](F)(F)(F)(F)F
inactive: all assays above

COc1cc(C=O)ccc1OC(=O)C(C)C
inactive: all assays above

CC1CCC(C(C)(C)S)C(=O)C1 (centres undefined)
not listed: [10]
inactive: all other assays above

CCCCCCCCCCCCC
inactive: all assays above

O=C(c1ccc2c(c1)C(=O)OC2=O)c1ccc2c(c1)C(=O)OC2=O
inactive: all assays above

C=CCOCC(CO)(COCC=C)COCC=C
inactive: all assays above

CC(C)(C)NCCO
inactive: all assays above

C=C(C)C(=O)OC1CC(C)CC(C)(C)C1 (centres undefined)
inactive: all assays above

C1CCN2C[C@@H]3C[C@@H](CN4CCCC[C@@H]34)[C@H]2C1
inactive: all assays above

NC(=O)NC(=O)Cc1ccccc1
inactive: all assays above

CC(CC(=O)O)CC(C)(C)C (centres undefined)
inactive: all assays above

CCCCCCCC[Si](OCC)(OCC)OCC
not listed: [10]
inactive: all other assays above

C=CCOc1cc(Cl)ccc1C(=O)NCCN(CC)CC
inactive: all assays above

COC(OC)C(C)c1ccccc1 (centres undefined)
inactive: all assays above

O=C(O)/C=C/c1ccccc1
inactive: all assays above

CNCc1ccccc1
inactive: all assays above

CCCCCC1CCCC(=O)O1 (centres undefined)
inactive: all assays above

O=C(O)c1ccccc1C(=O)Nc1ccc(S(=O)(=O)Nc2nccs2)cc1
inactive: all assays above

C=CCOC(=O)c1ccc(C(=O)OCC=C)c(C(=O)OCC=C)c1
not listed: [8]
inactive: all other assays above

Nc1ccc(C(=O)OCC(O)CO)cc1 (centres undefined)
not listed: [8]
inactive: all other assays above

COc1ccc(NS(=O)(=O)c2ccc(N)cc2)nn1
not listed: [9]
inactive: all other assays above

NC(=O)NNC(N)=O
inactive: all assays above

CCC(C)N (centres undefined)
not listed: [8]
inactive: all other assays above

FC(F)(F)c1ccc(Cl)cc1Cl
inactive: all assays above

C[C@H]1O[C@H](O[C@H]2[C@H](O)[C@@H](O)[C@@H](O[C@H]3[C@H](O)[C@@H](O)[C@H](O)O[C@@H]3CO)O[C@@H]2CO)[C@H](O)[C@@H](O)[C@@H]1N[C@H]1C=C(CO)[C@@H](O)[C@H](O)[C@H]1O
inactive: all assays above

CC1=CC[C@H](CC=O)C1(C)C
not listed: [8] | [9]
inactive: all other assays above

CCOc1ccc(NC(=O)OC(C)C)cc1OCC
not listed: [8]
inactive: all other assays above

O=C1OC(=O)c2cc(Oc3ccc4c(c3)C(=O)OC4=O)ccc21
not listed: [8]
inactive: all other assays above
